In PubChem BioAssay (EPA / NIEHS):
The source made the active and inactive calls. Rule for the calls: active = hit-call score of the fitted dose curve at least 0.9, where 1 is the maximum; inactive = score below 0.9.

Assays:
[1] = ATG_GRE_CIS: Attagene CIS-FACTORIAL HepG2 Assay for human Glucocorticoid Response Elements (GRE) (AID 2282947); settings: HepG2 GRE cis-reporter, Attagene multiplex mRNA; actives raise or lower the signal
Procedure, shortened: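 Fluorescence intensity of reporter-specific cDNA fragments, separated by capillary electrophoresis, provides the signal. Constructs carry cis-regulating promoters in transiently transfected HepG2 liver cells; 24 h incubation; fitting is bidirectional against DMSO.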

[2] = ATG_ISRE_CIS: Attagene CIS-FACTORIAL HepG2 Assay for human Interferon Regulatory Factor 1 (IRF1) binding to an Interferon-Stimulated Response Element (ISRE) (AID 2282948); settings: HepG2 ISRE cis-reporter (Attagene), mRNA transcription readout; actives raise or lower the signal
Procedure, shortened: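 Endogenous transcription factor activity read as reporter transcript abundance via RT-PCR and capillary electrophoresis. HepG2 cells transiently transfected, 24 h chemical exposure. Gain or loss fitted against DMSO baseline.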

[3] = ATG_M_32_CIS: Attagene CIS-FACTORIAL HepG2 Assay for M32 Transcription Factor (Internal Marker) (AID 2282949); settings: HepG2 Attagene cis-factorial M32 reporter, mRNA; actives raise or lower the signal;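 note: background control marker of the multiplexed CIS panel rather than a real target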
Procedure, shortened: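 HepG2 human liver cells transiently transfected with cis-promoter-driven multiple reporter transcription units, dosed 24 h. Reporter mRNA quantified by RT-PCR, FAM-labelled primer extension, HpaI digest and capillary electrophoresis; bidirectional fit versus DMSO baseline.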

[4] = ATG_M_06_CIS: Attagene CIS-FACTORIAL HepG2 Assay for M06 Transcription Factor (Internal Marker) (AID 2282950); settings: HepG2 Attagene CIS-FACTORIAL M06 internal marker reporter; actives raise or lower the signal
Procedure, shortened: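 Steps: transfect HepG2 with multiplexed cis-element reporter constructs; dose chemical 24 h; extract RNA with DNase treatment; reverse-transcribe, PCR-amplify, 6-FAM label, HpaI digest; separate fragments by capillary electrophoresis. Activity fitted both directions versus DMSO.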

[5] = molecular target: Hypoxia-inducible factor 1-alpha (Homo sapiens) (UniProt Q16665); assay: ATG_HIF1a_CIS: Attagene CIS-FACTORIAL HepG2 Assay for human Hypoxia Inducible Factor 1 (HIF1A) (AID 2282951); settings: HepG2 Attagene cis-factorial HIF1a reporter transcription; actives raise or lower the signal
Chain of Hypoxia-inducible factor 1-alpha (Homo sapiens) (Q16665 whole entry, looked up): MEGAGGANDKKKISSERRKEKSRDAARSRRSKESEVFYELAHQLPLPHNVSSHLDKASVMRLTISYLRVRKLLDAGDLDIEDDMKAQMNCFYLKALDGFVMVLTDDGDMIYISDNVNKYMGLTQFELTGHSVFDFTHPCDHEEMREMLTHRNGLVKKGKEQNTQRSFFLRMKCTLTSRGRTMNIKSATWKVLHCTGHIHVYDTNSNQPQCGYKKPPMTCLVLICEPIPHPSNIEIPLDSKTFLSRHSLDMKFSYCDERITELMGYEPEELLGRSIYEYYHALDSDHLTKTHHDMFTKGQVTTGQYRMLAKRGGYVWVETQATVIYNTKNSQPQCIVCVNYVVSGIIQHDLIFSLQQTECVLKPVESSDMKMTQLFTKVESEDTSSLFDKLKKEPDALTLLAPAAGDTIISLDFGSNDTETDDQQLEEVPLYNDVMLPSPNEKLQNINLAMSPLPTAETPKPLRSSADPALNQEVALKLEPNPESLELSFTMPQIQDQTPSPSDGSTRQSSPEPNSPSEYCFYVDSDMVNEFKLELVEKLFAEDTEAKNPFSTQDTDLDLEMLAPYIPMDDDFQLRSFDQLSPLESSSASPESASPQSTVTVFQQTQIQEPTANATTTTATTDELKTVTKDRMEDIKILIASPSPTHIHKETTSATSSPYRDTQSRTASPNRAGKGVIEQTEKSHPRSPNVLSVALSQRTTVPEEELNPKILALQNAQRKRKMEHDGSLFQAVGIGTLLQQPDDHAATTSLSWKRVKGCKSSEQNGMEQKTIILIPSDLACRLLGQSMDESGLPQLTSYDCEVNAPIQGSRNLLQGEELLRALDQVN
Procedure, shortened: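 Cis-element reporter constructs were transiently transfected into HepG2 cells, which were treated for 24 h; reporter RNA was reverse-transcribed, amplified, labelled and resolved by capillary electrophoresis.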

[6] = molecular target: Hepatocyte nuclear factor 6 (Homo sapiens) (UniProt Q9UBC0); assay: ATG_HNF6_CIS: Attagene CIS-FACTORIAL HepG2 Assay for human Hepatocyte Nuclear Factor 6 (HNF6) (AID 2282952); settings: HepG2 Attagene cis-factorial HNF6 reporter transcription; actives raise or lower the signal
Chain of Hepatocyte nuclear factor 6 (Homo sapiens) (Q9UBC0 whole entry, looked up, the tested form may be a part): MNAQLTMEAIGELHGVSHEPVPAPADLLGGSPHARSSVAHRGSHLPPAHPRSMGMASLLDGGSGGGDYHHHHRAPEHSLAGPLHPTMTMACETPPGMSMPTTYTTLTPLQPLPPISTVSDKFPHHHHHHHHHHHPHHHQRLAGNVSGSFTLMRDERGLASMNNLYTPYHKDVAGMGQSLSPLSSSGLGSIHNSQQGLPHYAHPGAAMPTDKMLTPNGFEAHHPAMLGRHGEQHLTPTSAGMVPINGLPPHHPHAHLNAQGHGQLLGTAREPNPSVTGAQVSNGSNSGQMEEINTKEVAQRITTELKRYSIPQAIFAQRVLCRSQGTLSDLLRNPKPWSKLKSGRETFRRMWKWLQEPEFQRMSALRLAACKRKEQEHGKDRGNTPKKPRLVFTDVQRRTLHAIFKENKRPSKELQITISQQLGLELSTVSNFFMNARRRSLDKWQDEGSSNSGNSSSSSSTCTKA
Procedure, shortened: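 Using cis-element reporters in HepG2 liver cells, the assay tracks endogenous factor-driven transcription 24 h post-dosing. Signal comes from 6-FAM-labelled, HpaI-digested RT-PCR fragments, with gain or loss scored against DMSO.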

[7] = molecular target: Heat shock factor protein 1 (Homo sapiens) (UniProt Q00613); assay: ATG_HSE_CIS: Attagene CIS-FACTORIAL HepG2 Assay for human Heat Shock Transcription Factor 1 (HSE) (AID 2282953); settings: HepG2 HSE cis-reporter, Attagene RNA transcription; actives raise or lower the signal
Chain of Heat shock factor protein 1 (Homo sapiens) (Q00613 whole entry, looked up, the tested form may be a part): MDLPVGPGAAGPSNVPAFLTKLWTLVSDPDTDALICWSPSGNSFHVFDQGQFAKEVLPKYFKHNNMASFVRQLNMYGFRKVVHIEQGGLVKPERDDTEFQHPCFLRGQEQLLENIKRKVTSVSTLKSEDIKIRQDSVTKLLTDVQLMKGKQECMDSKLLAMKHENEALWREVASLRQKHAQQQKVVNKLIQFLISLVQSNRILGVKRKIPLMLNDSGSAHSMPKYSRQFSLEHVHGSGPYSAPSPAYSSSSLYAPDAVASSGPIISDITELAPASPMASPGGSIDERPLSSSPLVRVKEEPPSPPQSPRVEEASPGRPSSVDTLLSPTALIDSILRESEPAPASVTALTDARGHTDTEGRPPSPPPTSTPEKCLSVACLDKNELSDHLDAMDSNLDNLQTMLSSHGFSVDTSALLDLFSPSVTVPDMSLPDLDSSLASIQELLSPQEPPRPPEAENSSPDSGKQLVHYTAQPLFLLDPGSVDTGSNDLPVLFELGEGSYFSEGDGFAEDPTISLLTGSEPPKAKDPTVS
Procedure, shortened: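 Cells were transfected with cis-element-driven reporter constructs, dosed for 24 h, then total RNA was reverse-transcribed and reporter cDNA amplified, FAM-labelled and digested with HpaI. Fragments were resolved by capillary electrophoresis; gain or loss was fitted against DMSO.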

[8] = ATG_PBREM_CIS: Attagene CIS-FACTORIAL HepG2 Assay for human Phenobarbital-responsive Enhancer Module (PBREM) (AID 2282955); settings: HepG2 PBREM cis-reporter, Attagene multiplexed transcription; actives raise or lower the signal
Procedure, shortened: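 Multiplexed cis-reporter readout in human hepatoma HepG2 cells; PBREM-regulated transcript quantified after 24 h exposure by fluorescent RT-PCR fragment analysis. Signal changes up or down fitted relative to DMSO.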

[9] = molecular target: Paired box protein Pax-6 (Homo sapiens) (UniProt P26367); assay: ATG_Pax6_CIS: Attagene CIS-FACTORIAL HepG2 Assay for human Paired Box 6 (PAX6) (AID 2282956); settings: HepG2 CIS-FACTORIAL PAX6 reporter transcription, RNA readout; actives raise or lower the signal
Chain of Paired box protein Pax-6 (Homo sapiens) (P26367 whole entry, looked up): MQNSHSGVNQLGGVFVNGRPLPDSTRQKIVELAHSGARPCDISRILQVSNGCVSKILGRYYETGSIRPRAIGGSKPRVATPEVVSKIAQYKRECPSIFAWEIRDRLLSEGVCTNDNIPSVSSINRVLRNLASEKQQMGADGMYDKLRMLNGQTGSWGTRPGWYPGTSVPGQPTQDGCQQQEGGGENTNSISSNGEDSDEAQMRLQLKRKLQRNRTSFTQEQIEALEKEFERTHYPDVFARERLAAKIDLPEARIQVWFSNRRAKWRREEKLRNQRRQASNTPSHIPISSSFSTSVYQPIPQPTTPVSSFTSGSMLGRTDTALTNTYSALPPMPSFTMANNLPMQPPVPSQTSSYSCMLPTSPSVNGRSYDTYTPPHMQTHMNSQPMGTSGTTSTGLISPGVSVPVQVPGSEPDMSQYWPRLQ
Procedure, shortened: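 Read-out is reporter transcript level, measured by RT-PCR with fluorescent primer extension and capillary electrophoresis after 24 h dosing of transfected HepG2 cells. Activity in either direction fitted relative to DMSO control.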

[10] = ATG_PXRE_CIS: Attagene CIS-FACTORIAL HepG2 Assay for human Pregnane X Receptor Element (PXRE) (AID 2282957); settings: HepG2 Attagene CIS-FACTORIAL PXRE reporter, mRNA; actives raise or lower the signal
Procedure, shortened: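 Using HepG2 transfected with multiple reporter transcription units, endogenous factor-driven transcription was scored as reporter mRNA after 24 h exposure.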

[11] = ATG_PPRE_CIS: Attagene CIS-FACTORIAL HepG2 Assay for human Peroxisome Proliferator-activated Response Element (PPRE) (AID 2282958); settings: HepG2 PPRE cis-element reporter, Attagene transcription factor profiling; actives raise or lower the signal
Procedure, shortened: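 DMSO served as negative control and baseline for bidirectional curve fitting. Signal came from PPRE-regulated reporter mRNA in HepG2 cells, measured 24 h post-dosing by RT-PCR, 6-FAM primer extension and capillary electrophoresis.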

[12] = ATG_RORE_CIS: Attagene CIS-FACTORIAL HepG2 Assay for human RAR-related Orphan Receptor Element (RORE) (AID 2282959); settings: HepG2 Attagene cis-factorial RORE reporter, mRNA; actives raise or lower the signal
Procedure, shortened: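 Transfect HepG2 with MRTUs; treat 24 h; extract RNA; RT with oligo(dT); PCR with reporter-specific primers; 6-FAM primer extension; HpaI digest 2 h at 37 C; capillary electrophoresis. Fit vs DMSO, bidirectional.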

[13] = ATG_Sox_CIS: Attagene CIS-FACTORIAL HepG2 Assay for human SRY-box transcription factor (SOX) (AID 2282960); settings: HepG2 Attagene cis-factorial SOX reporter, mRNA; actives raise or lower the signal
Procedure, shortened: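 Fluorescence-labelled cDNA fragments from reporter transcripts, sized by CE, give the signal. Cells: HepG2, transiently transfected with cis-regulated reporter units. Exposure 24 h; DMSO negative control; bidirectional curve fitting.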

[14] = molecular target: Transcription factor Sp1 (Homo sapiens) (UniProt P08047); assay: ATG_Sp1_CIS: Attagene CIS-FACTORIAL HepG2 Assay for human Specificity Protein 1 (Sp1) (AID 2282961); settings: HepG2 Sp1 cis-reporter transcription, actives raise or lower the signal
Chain of Transcription factor Sp1 (Homo sapiens) (P08047 whole entry, looked up): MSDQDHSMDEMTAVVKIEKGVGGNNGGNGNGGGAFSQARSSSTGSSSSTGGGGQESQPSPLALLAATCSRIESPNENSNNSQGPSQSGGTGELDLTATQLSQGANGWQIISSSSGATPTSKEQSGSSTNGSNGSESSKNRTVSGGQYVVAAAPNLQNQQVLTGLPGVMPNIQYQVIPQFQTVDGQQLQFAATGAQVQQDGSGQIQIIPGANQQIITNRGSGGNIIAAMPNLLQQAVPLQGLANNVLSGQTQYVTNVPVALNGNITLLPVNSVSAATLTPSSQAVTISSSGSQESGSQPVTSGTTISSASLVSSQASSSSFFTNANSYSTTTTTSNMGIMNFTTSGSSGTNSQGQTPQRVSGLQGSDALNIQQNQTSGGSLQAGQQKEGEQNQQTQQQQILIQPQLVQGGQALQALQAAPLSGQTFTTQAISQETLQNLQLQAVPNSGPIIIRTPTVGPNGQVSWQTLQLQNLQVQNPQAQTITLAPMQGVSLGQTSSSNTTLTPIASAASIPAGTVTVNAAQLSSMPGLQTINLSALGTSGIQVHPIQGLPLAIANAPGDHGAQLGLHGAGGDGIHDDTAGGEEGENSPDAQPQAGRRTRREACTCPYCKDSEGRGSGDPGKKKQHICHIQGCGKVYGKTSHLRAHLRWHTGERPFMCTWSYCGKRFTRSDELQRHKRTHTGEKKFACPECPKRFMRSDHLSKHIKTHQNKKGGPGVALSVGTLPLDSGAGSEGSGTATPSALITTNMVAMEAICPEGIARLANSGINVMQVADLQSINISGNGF
Procedure, shortened: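 Chemicals are dosed onto HepG2 cells transfected with multiple cis-promoter reporter constructs, and after 24 h reporter RNA is reverse-transcribed, PCR-amplified and resolved by capillary electrophoresis for fluorescence quantitation; activity is scored up or down against DMSO.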

[15] = ATG_SREBP_CIS: Attagene CIS-FACTORIAL HepG2 Assay for human Sterol Regulatory Element Binding (SREBP) (AID 2282962); settings: HepG2 Attagene cis-factorial SREBP reporter, mRNA; actives raise or lower the signal
Procedure, shortened: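 Endogenous SREBP activity read as cis-element-driven reporter transcript in transiently transfected HepG2, 24 h post-dosing; quantified via RT-PCR plus capillary electrophoresis of fluorescent fragments. Gain or loss of signal fitted relative to DMSO baseline.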

[16] = molecular target: Signal transducer and activator of transcription 3 (Homo sapiens) (UniProt P40763); assay: ATG_STAT3_CIS: Attagene CIS-FACTORIAL HepG2 Assay for human Signal Transducer and Activator of Transcription 3 (STAT3) (AID 2282963); settings: HepG2, Attagene cis-factorial STAT3 reporter transcription; actives raise or lower the signal
Chain of Signal transducer and activator of transcription 3 (Homo sapiens) (P40763 whole entry, looked up, the tested form may be a part): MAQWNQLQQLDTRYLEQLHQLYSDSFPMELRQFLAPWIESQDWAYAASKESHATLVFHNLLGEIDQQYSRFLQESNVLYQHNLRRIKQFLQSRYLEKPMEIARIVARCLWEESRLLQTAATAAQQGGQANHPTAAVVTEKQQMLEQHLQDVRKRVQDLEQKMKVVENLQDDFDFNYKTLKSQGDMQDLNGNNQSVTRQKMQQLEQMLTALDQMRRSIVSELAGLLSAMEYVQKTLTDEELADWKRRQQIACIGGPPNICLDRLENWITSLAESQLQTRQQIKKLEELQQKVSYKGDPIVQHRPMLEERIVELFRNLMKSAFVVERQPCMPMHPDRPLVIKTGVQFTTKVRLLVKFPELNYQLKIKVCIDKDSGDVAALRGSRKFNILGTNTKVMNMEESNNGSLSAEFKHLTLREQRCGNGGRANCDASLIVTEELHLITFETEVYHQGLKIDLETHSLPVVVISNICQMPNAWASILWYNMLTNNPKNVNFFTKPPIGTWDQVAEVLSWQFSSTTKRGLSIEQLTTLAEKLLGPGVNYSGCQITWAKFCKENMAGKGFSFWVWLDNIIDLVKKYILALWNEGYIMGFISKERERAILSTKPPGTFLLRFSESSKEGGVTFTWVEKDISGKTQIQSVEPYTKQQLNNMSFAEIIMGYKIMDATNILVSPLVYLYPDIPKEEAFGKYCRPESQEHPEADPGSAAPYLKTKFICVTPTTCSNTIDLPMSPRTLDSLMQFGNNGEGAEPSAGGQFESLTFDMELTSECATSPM
Procedure, shortened: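 Fluorescence intensity of 6-FAM-labelled reporter fragments, separated by capillary electrophoresis after RT-PCR, gave the signal. Cells were HepG2 transfected with cis-element reporter units and treated 24 h; fitting was bidirectional relative to DMSO.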

[17] = ATG_TA_CIS: Attagene CIS-FACTORIAL HepG2 Assay for human TA Basal Promoter (AID 2282964); settings: HepG2 Attagene CIS-factorial TA basal promoter reporter; actives raise or lower the signal
Procedure, shortened: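 Steps: transfect HepG2 with MRTUs; dose 24 h; isolate RNA, DNase-treat, reverse-transcribe; PCR and FAM-label reporter cDNA; digest with HpaI 2h at 37 C; run capillary electrophoresis. Activity fitted both directions against DMSO.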

[18] = ATG_TCF_b_cat_CIS: Attagene CIS-FACTORIAL HepG2 Assay for human T-Cell-Factor with beta-catenin (TCF/b-cat) (AID 2282965); settings: HepG2 TCF/beta-catenin cis-reporter transcription, actives raise or lower the signal
Procedure, shortened: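 HepG2 cells transiently transfected with cis-promoter-driven multiplexed reporter units; reporter mRNA measured 24 h after dosing by RT-PCR, FAM labelling, HpaI digestion and capillary electrophoresis. Bidirectional fitting relative to DMSO baseline.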

[19] = ATG_MRE_CIS: Attagene CIS-FACTORIAL HepG2 Assay for human Metal Responsive Element (MRE) (AID 2282954); settings: HepG2 MRE cis-reporter transcription, Attagene multiplex; actives raise or lower the signal
Procedure, shortened: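 Measured here is mRNA induction from an MRE cis-element reporter in HepG2 after 24 h, quantified by fluorescence of labelled RT-PCR products on capillary electrophoresis; gain- and loss-of-signal fits use DMSO as baseline.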

Measured: AC50

Nc1ccn([C@H]2CS[C@@H](CO)O2)c(=O)n1
inactive: [1] | [2] | [3] | [4] | [5] | [6] | [7] | [8] | [9] | [10] | [11] | [12] | [13] | [14] | [15] | [16] | [17] | [18]

CCCCCCC(CO)CCCC (centres undefined)
inactive: [1] | [2] | [3] | [4] | [5] | [6] | [7] | [8] | [9] | [11] | [12] | [13] | [14] | [15] | [17] | [18]
active: [10] 33.4 µM

C=C(C)[C@H]1CC=C(C)C(=O)C1
inactive: [1] | [2] | [3] | [4] | [5] | [6] | [7] | [19] | [9] | [12] | [13] | [14] | [15] | [16] | [17] | [18]
active: [10] 27.9 µM

COC(=O)c1cccnc1
inactive: [1] | [2] | [3] | [4] | [5] | [6] | [7] | [9] | [10] | [11] | [13] | [14] | [15] | [16] | [17] | [18]

CC1=NN(c2ccc(S(=O)(=O)O)cc2)C(=O)C1
inactive: [1] | [2] | [3] | [4] | [5] | [6] | [7] | [19] | [8] | [9] | [10] | [12] | [13] | [14] | [15] | [16] | [17] | [18]

CCN(CC)C(=O)N(CC)CC
active: [10] 52 µM
inactive: [1] | [2] | [3] | [4] | [5] | [6] | [19] | [8] | [9] | [11] | [12] | [13] | [14] | [15] | [16] | [17] | [18]
